Reference: the supplement of paper PMC10849652
Of roughly 8,800 targets only a part is listed; those with a hit were picked by preference. About 0.5% of all pairs of compound and target were hits.

Tests used:
Experiment in all cases: log2 fold change, soluble protein after heating vs DMSO (PISA); higher = thermal stabilisation; K562 lysate, 10 uM; active = over 0.2 and 3.5 SD of the protein, either way, in both replicates (recomputed)
vemurafenib = compound: CCCS(=O)(=O)Nc1ccc(F)c(C(=O)c2c[nH]c3ncc(-c4ccc(Cl)cc4)cc23)c1F [vemurafenib]
Outline: (§1)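 A 30 min treatment with 10 μM compound was applied to crude K562 extract at 1 mg/mL protein in PBS pH 7.4 with 1 mM MgCl2. Heating for 3 min spanned 48°C-58°C, after which aliquots were pooled, adjusted to 0.5% NP-40 at 4°C and spun at 21,000xg for 90 min. TMTpro 16plex LC-MS/MS of the supernatant, with channel sums equalised, gave values recorded as log-two fold change in thermal stability against solvent controls, from duplicates.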

[1] = compound: CCCS(=O)(=O)Nc1ccc(F)c(C(=O)c2c[nH]c3ncc(Cl)cc23)c1F
Outline: as §1

barasertib = compound: CCN(CCCOc1ccc2c(Nc3cc(CC(=O)Nc4cccc(F)c4)[nH]n3)ncnc2c1)CCOP(=O)(O)O [barasertib]
Outline: as §1

[2] = compound: CC[C@@H]1C(=O)N(C)c2cnc(Nc3ccc(C(=O)NC4CCN(C)CC4)cc3OC)nc2N1C1CCCC1
Outline: as §1

volasertib = compound: CC[C@@H]1C(=O)N(C)c2cnc(Nc3ccc(C(=O)N[C@H]4CC[C@H](N5CCN(CC6CC6)CC5)CC4)cc3OC)nc2N1C(C)C [volasertib]
Outline: as §1

[3] = compound: CCn1c(C(=O)N(C2CC2)C2CC2)cc2c3c(ncn3C)c(Nc3cc(C)n(C)n3)nc21
Outline: as §1

[4] = compound: CCn1cc(-c2ccnc3[nH]c(-c4cccc(CN(C)C)c4)cc23)c(-c2ccc(NC(=O)N(C)C)cc2)n1
Outline: as §1

[5] = compound: CN1CCC(CNc2ccc3ncc(-c4cccc(OC(F)(F)F)c4)n3n2)CC1
Outline: as §1

saracatinib = compound: CN1CCN(CCOc2cc(OC3CCOCC3)c3c(Nc4c(Cl)ccc5c4OCO5)ncnc3c2)CC1 [saracatinib]
Outline: as §1

sotrastaurin = compound: CN1CCN(c2nc(C3=C(c4c[nH]c5ccccc45)C(=O)NC3=O)c3ccccc3n2)CC1 [sotrastaurin]
Outline: as §1

alvocidib = compound: CN1CC[C@H](c2c(O)cc(O)c3c(=O)cc(-c4ccccc4Cl)oc23)[C@H](O)C1 [alvocidib]
Outline: as §1

Tubastatin A = compound: CN1CCc2c(c3ccccc3n2Cc2ccc(C(=O)NO)cc2)C1 [Tubastatin A]
Outline: as §1

[6] = compound: CNC(=O)C1=CC=CC=C1NC2=NC(=NC=C2Cl)NC3=C(C=C(C=C3)N4CCOCC4)OC
Outline: as §1

defactinib = compound: CNC(=O)c1ccc(Nc2ncc(C(F)(F)F)c(NCc3nccnc3N(C)S(C)(=O)=O)n2)cc1 [defactinib]
Outline: as §1

[7] = compound: CNc1nc(-c2ccc3c(N)n[nH]c3c2)cc(N2C[C@@H](C(=O)NC3CCCCC3)CC[C@H]2C)n1
Outline: as §1

encorafenib = compound: COC(=O)N[C@@H](C)CNc1nccc(-c2cn(C(C)C)nc2-c2cc(Cl)cc(NS(C)(=O)=O)c2F)n1 [encorafenib]
Outline: as §1

[8] = compound: COC(=O)[C@H](CCSC)NC(=O)C1=C(C=C(C=C1)NC[C@H](CS)N)C2=CC=CC=C2
Outline: as §1

alisertib = compound: COc1cc(Nc2ncc3c(n2)-c2ccc(Cl)cc2C(c2c(F)cccc2OC)=NC3)ccc1C(=O)O [alisertib]
Outline: as §1

[9] = compound: COc1cc2nc(-c3cc(F)ccc3O)nc(N[C@@H]3CNC[C@H]3C(C)(C)O)c2cc1OC
Outline: as §1

gefitinib = compound: COc1cc2ncnc(Nc3ccc(F)c(Cl)c3)c2cc1OCCCN1CCOCC1 [gefitinib]
Outline: as §1

Measured: log2 fold change

WRNIP1 (UniProt Q96S55)
active: [8] 0.222
inactive: vemurafenib 0.036 | [1] 0.042 | barasertib 0.064 | [2] -0.114 | volasertib -0.128 | [3] 0.014 | [4] -0.026 | [5] 0.03 | saracatinib -0.006 | sotrastaurin 0.042 | alvocidib 0.005 | Tubastatin A -0.229 | [6] 0.01 | defactinib 0.01 | [7] -0.044 | encorafenib 0.024 | alisertib -0.022 | [9] -0.014 | gefitinib 0.033

ZNF609 (UniProt O15014)
inactive: vemurafenib 0.165 | [1] 0.033 | barasertib 0.027 | [2] 0.011 | volasertib 0.005 | [3] 0.022 | [4] -0.014 | [5] 0.064 | saracatinib 0.004 | sotrastaurin 0.013 | alvocidib -0.028 | Tubastatin A -0.044 | [6] 0.02 | defactinib -0.026 | [7] 0.074 | encorafenib 0.002 | [8] 0.013 | alisertib -0.01 | [9] 0.018 | gefitinib -0.002

YTHDF3 (UniProt Q7Z739)
inactive: vemurafenib -0.019 | [1] 0.002 | barasertib 0.119 | [2] 0.058 | volasertib -0.071 | [3] 0.168 | [4] -0.041 | [5] 0.01 | saracatinib 0.076 | sotrastaurin -0.083 | alvocidib 0.03 | Tubastatin A -0.108 | [6] -0.071 | defactinib -0.05 | [7] -0.112 | encorafenib 0.097 | [8] 0.024 | alisertib 0.043 | [9] 0.009 | gefitinib 0.013

USE1 (UniProt Q9NZ43)
inactive: vemurafenib -0.071 | [1] -0.049 | barasertib 0.021 | [2] 0.036 | volasertib 0.04 | [3] 0.093 | [4] 0.002 | [5] -0.103 | saracatinib -0.02 | sotrastaurin 0.017 | alvocidib 0.019 | Tubastatin A -0.054 | [6] -0.002 | defactinib 0.064 | [7] 0.015 | encorafenib 0.067 | [8] -0.037 | alisertib -0.059 | [9] 0.039 | gefitinib -0.026

XPO1 (UniProt O14980)
inactive: vemurafenib 0.015 | [1] 0.005 | barasertib 0.023 | [2] -0.055 | volasertib -0.026 | [3] 0.013 | [4] -0.05 | [5] 0.019 | saracatinib 0.033 | sotrastaurin 0.022 | alvocidib 0.005 | Tubastatin A -0.096 | [6] -0.011 | defactinib 0.016 | [7] -0.013 | encorafenib 0.034 | [8] -0.101 | alisertib 0.013 | [9] 0.023 | gefitinib -0.007

WDR91 (UniProt A4D1P6)
inactive: vemurafenib -0.096 | [1] 0.028 | barasertib 0.046 | [2] -0.043 | volasertib -0.023 | [3] 0.055 | [4] -0.01 | [5] 0.041 | saracatinib 0.067 | sotrastaurin 0.019 | alvocidib -0.018 | Tubastatin A -0.097 | [6] 0.017 | defactinib -0.003 | [7] -0.056 | encorafenib 0.026 | [8] 0.1 | alisertib 0.013 | [9] -0.007 | gefitinib -0.004

VPS39 (UniProt Q96JC1)
Sequence of UniProt Q96JC1 (Q96JC1 whole entry, looked up): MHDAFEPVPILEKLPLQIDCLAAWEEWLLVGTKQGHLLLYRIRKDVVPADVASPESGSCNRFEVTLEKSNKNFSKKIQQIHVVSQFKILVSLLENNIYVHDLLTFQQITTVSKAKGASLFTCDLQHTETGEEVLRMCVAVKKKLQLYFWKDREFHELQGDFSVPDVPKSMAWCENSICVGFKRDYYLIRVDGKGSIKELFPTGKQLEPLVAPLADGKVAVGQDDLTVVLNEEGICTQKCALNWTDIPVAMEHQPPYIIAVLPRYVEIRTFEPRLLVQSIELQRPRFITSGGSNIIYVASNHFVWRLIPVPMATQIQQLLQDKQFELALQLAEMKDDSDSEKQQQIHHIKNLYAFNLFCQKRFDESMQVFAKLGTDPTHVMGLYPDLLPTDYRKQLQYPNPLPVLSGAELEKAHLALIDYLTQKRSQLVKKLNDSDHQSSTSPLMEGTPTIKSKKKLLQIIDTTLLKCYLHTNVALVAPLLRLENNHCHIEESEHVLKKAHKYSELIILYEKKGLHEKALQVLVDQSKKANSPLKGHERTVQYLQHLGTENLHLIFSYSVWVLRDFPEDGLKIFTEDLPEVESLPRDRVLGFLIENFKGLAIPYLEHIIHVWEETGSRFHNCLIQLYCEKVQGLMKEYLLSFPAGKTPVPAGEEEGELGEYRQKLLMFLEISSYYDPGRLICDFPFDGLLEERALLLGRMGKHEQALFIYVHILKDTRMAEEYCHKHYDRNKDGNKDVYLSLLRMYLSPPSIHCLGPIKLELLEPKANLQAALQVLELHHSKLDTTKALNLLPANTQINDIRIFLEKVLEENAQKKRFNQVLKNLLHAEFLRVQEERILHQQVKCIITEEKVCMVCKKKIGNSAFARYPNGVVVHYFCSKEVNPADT
inactive: vemurafenib -0.034 | [1] 0.014 | barasertib 0.022 | [2] -0.029 | volasertib -0.045 | [3] 0.001 | [5] -0.151 | saracatinib 0.018 | sotrastaurin -0.008 | Tubastatin A -0.06 | [6] 0.036 | defactinib 0.011 | [7] 0.007 | encorafenib 0.043 | [8] -0.218 | alisertib 0.041 | [9] 0.026 | gefitinib -0.041
active: [4] 0.73 | alvocidib 0.268

UQCRC2 (UniProt P22695)
Sequence of UniProt P22695 (P22695 whole entry, looked up): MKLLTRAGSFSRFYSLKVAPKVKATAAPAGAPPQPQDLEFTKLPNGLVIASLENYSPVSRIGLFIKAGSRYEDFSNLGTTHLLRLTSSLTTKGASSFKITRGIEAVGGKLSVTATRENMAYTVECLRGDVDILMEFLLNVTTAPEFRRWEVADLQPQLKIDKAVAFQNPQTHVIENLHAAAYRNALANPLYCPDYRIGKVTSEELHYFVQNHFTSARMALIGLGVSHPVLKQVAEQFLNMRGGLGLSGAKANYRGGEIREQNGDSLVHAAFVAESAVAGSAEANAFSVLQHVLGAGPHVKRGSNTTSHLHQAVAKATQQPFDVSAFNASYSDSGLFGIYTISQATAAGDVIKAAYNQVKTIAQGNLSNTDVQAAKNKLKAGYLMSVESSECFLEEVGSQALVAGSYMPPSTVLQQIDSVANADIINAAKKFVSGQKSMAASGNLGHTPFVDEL
inactive: vemurafenib -0.016 | [1] 0.01 | barasertib -0.018 | [2] 0.026 | volasertib 0.01 | [3] -0.015 | [4] 0.034 | [5] -0.003 | saracatinib 0.002 | sotrastaurin -0.02 | alvocidib -0.005 | Tubastatin A 0.035 | [6] -0.013 | defactinib 0.014 | [7] 0.01 | encorafenib -0.001 | [8] -0.013 | alisertib 0.022 | [9] 0.024 | gefitinib -0.013

VTN (UniProt P04004)
active: [4] -0.615
inactive: vemurafenib 0.029 | [1] 0.058 | barasertib 0.043 | [2] 0.063 | volasertib -0.001 | [3] 0.011 | [5] 0.289 | saracatinib 0.075 | sotrastaurin -0.012 | alvocidib -0.112 | Tubastatin A -0.012 | [6] -0.095 | defactinib 0.104 | [7] -0.061 | encorafenib 0.089 | [8] -0.074 | alisertib -0.041 | [9] 0.014 | gefitinib 0.009

WIPI2 (UniProt Q9Y4P8)
Sequence of UniProt Q9Y4P8 (Q9Y4P8 whole entry, looked up): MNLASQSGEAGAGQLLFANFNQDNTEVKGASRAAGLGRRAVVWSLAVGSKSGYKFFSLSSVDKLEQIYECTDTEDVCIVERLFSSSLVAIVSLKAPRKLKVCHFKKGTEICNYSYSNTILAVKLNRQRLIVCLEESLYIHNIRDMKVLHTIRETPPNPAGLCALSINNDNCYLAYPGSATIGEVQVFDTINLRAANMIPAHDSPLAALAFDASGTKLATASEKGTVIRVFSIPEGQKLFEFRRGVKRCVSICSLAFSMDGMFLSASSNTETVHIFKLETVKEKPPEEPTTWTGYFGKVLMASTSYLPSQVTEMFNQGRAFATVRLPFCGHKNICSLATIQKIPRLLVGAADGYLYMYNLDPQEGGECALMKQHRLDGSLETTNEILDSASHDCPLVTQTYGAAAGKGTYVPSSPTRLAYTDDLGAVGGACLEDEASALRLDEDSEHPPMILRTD
inactive: vemurafenib -0.028 | [1] 0.012 | barasertib -0.06 | [2] -0.073 | volasertib -0.022 | [3] 0.002 | [4] -0.108 | [5] 0.09 | saracatinib 0.01 | sotrastaurin -0.002 | alvocidib -0.036 | Tubastatin A 0.005 | [6] -0.007 | defactinib 0.036 | [7] -0.051 | encorafenib 0.029 | [8] 0.049 | alisertib -0.033 | [9] -0.012 | gefitinib -0.027

YTHDC2 (UniProt Q9H6S0)
Sequence of UniProt Q9H6S0 (Q9H6S0 whole entry, looked up): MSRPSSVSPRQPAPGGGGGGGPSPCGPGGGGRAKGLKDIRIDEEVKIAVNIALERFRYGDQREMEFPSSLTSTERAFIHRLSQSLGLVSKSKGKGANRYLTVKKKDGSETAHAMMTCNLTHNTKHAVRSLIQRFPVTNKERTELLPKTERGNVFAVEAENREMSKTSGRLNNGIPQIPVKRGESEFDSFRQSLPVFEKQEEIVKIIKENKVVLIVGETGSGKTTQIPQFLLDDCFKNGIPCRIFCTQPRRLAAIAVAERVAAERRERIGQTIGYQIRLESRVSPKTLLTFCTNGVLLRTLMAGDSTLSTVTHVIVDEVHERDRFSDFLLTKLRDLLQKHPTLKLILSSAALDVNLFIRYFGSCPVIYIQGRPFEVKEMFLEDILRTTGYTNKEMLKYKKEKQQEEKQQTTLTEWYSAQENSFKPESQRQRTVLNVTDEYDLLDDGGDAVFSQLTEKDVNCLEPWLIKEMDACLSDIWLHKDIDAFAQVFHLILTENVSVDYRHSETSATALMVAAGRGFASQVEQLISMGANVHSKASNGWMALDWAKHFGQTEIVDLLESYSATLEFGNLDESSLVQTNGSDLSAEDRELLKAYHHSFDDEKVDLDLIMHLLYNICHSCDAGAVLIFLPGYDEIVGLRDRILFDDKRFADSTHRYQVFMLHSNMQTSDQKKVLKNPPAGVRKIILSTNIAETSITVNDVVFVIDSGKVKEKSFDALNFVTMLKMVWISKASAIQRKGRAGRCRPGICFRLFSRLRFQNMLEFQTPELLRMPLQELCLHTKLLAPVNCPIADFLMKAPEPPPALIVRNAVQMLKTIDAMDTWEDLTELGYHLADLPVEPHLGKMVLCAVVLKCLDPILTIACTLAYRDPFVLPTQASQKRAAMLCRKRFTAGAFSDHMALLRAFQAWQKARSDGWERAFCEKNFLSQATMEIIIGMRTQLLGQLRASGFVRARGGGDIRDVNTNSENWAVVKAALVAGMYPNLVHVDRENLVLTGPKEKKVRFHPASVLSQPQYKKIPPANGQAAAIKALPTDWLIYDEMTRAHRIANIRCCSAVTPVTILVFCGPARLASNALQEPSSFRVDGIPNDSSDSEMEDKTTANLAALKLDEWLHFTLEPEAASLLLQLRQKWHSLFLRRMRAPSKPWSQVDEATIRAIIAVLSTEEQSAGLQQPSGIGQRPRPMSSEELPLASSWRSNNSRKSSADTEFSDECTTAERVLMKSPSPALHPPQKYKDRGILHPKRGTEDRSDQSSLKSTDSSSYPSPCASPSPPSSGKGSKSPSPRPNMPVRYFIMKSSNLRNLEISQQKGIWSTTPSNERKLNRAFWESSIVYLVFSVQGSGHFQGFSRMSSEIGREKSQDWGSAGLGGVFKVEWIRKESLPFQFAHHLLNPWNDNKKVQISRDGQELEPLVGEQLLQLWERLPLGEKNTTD
inactive: vemurafenib 0.068 | [1] 0.022 | barasertib 0.07 | [2] -0.013 | volasertib -0.027 | [3] 0.025 | [4] 0.025 | [5] 0.005 | saracatinib 0.015 | sotrastaurin 0.022 | alvocidib 0.05 | Tubastatin A -0.084 | [6] 0.038 | defactinib 0.048 | [7] -0.008 | encorafenib 0.04 | [8] 0.05 | alisertib -0.026 | [9] -0.029 | gefitinib -0.004

ZMYM1 (UniProt Q5SVZ6)
active: [4] -0.272
inactive: vemurafenib 0.011 | [1] -0.017 | barasertib 0.05 | [2] -0.033 | volasertib -0.124 | [3] 0.017 | [5] 0.127 | saracatinib 0.013 | sotrastaurin 0.05 | alvocidib -0.162 | Tubastatin A -0.098 | [6] 0.071 | defactinib -0.035 | [7] 0.067 | encorafenib 0.063 | [8] -0.038 | alisertib -0.008 | [9] 0.03 | gefitinib 0.009

USP48 (UniProt Q86UV5)
active: [4] -0.821
inactive: vemurafenib 0.043 | [1] 0.074 | barasertib -0.024 | [2] 0.047 | volasertib -0.102 | [3] -0.057 | [5] 0.146 | saracatinib -0.021 | sotrastaurin -0.12 | alvocidib -0.193 | Tubastatin A -0.069 | [6] 0.123 | defactinib 0.024 | [7] 0.054 | encorafenib -0.016 | [8] 0.018 | alisertib -0.015 | [9] 0.09 | gefitinib -0.069

ZBTB33 (UniProt Q86T24)
inactive: vemurafenib 0.01 | [1] -0.017 | barasertib -0.199 | [2] -0.002 | [3] 0 | [4] 0.034 | [5] -0.008 | saracatinib 0.033 | sotrastaurin 0.015 | alvocidib -0.028 | Tubastatin A -0.005 | [6] -0.178 | defactinib -0.062 | [7] 0.119 | encorafenib 0.018 | [8] -0.004 | alisertib -0.059 | [9] -0.307 | gefitinib 0.086
active: volasertib -0.673

WIPI1 (UniProt Q5MNZ9)
Sequence of UniProt Q5MNZ9 (Q5MNZ9 whole entry, looked up): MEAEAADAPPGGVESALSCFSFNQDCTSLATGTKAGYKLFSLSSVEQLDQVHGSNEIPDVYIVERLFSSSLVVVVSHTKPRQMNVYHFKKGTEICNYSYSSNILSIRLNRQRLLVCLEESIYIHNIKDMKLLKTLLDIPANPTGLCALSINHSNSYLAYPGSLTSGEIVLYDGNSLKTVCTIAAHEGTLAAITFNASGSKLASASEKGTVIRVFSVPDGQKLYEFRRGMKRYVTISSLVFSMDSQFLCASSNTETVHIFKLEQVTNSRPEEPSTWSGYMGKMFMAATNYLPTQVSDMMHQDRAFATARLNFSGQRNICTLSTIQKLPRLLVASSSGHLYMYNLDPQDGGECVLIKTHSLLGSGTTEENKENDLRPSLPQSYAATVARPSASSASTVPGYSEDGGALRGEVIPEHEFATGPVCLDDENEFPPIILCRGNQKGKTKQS
inactive: [1] 0.044 | barasertib 0.04 | [2] 0.119 | volasertib -0.014 | [3] -0.043 | [4] -0.079 | [5] 0.022 | saracatinib 0.025 | sotrastaurin -0.074 | alvocidib -0.046 | Tubastatin A 0.013 | [6] 0.036 | [7] 0.099 | encorafenib -0.009 | [8] 0.029 | alisertib -0.189 | [9] 0.008 | gefitinib -0.017

ZSCAN21 (UniProt Q9Y5A6)
inactive: [2] -0.024 | [4] 0.043 | [5] 0.053 | alvocidib -0.11 | encorafenib 0.031 | [8] 0.103

ZBTB40 (UniProt Q9NUA8)
Sequence of UniProt Q9NUA8 (Q9NUA8 whole entry, looked up): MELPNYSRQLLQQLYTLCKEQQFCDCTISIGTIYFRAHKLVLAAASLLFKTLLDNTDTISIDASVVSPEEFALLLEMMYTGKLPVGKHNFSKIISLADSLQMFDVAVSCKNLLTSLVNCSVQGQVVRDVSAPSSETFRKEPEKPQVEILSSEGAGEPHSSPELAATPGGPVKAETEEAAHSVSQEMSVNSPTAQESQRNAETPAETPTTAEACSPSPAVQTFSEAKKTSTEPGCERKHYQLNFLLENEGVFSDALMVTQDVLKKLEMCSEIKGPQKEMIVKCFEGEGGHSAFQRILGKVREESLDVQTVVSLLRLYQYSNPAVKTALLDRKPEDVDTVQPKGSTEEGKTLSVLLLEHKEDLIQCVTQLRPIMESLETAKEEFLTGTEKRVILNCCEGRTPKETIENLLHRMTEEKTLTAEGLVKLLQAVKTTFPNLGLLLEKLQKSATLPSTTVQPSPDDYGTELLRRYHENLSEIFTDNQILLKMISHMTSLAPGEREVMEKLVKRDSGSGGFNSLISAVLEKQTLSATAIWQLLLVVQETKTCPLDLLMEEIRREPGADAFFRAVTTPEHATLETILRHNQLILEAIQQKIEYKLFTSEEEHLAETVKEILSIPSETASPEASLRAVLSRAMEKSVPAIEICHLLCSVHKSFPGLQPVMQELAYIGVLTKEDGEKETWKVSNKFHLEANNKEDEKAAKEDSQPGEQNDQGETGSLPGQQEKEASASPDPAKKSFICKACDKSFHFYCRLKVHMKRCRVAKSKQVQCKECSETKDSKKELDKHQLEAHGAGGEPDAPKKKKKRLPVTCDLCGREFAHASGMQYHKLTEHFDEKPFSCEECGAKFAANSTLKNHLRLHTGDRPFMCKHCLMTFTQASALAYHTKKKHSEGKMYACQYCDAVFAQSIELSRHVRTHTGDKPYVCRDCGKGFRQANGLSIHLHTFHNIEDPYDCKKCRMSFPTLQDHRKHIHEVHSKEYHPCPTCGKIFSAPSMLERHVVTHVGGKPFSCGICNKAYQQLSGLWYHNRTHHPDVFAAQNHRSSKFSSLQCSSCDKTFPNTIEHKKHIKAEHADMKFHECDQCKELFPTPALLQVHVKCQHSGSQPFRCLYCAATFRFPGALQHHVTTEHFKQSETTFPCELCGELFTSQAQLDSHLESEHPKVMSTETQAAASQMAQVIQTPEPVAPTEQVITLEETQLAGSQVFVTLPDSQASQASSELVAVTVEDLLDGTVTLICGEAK
inactive: vemurafenib 0.06 | [1] -0.076 | volasertib 0.029 | [3] -0.014 | [4] -0.127 | [5] 0.095 | saracatinib -0.017 | sotrastaurin -0.012 | alvocidib 0.09 | Tubastatin A -0.089 | [6] 0.03 | defactinib -0.032 | [7] 0.048 | alisertib -0.187 | [9] -0.038 | gefitinib -0.246
